# Laboratory results: paper PMC7862700, “An all-to-all approach to the identification of sequence-specific readers for epigenetic DNA modifications on cytosine”
# What was measured:
# Test in all cases: DAPPL (digital affinity profiling via proximity ligation, sequencing); 10 mM Tris-HCl pH 7.5, 50 mM NaCl, 1 mM DTT, 4% glycerol, room temperature, 30 min; GST-TFs on glutathione beads, 16-mer random dsDNA library, 0.1% formaldehyde crosslink after washing; high values mean tight binding
# FEV = target: T1, FEV (Homo sapiens, UniProt Q99581 1-238); settings: protein: recombinant; tags: N-terminal GST; dsDNA, one strand shown
# T1 sequence: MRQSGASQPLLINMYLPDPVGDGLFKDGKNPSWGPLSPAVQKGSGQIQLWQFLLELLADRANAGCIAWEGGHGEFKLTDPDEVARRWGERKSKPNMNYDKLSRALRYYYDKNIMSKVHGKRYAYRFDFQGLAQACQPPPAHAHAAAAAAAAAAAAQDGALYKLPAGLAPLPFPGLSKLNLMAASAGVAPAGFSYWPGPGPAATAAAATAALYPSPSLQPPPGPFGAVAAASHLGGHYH
# Procedure, shortened: (§1)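 Human transcription factors fused to GST were expressed in yeast, captured on glutathione beads, given DNA barcodes and pooled with a GST-only negative control. Pools were incubated with 200 nmole of a 16-mer random double-stranded DNA library in Tris/NaCl/DTT/glycerol buffer at room temperature for 30 min. They were then washed, crosslinked with 0.1% formaldehyde, proximity-ligated (BsaI/T4 ligase, 1 h, 37 °C), PCR-amplified and sequenced on an Illumina NextSeq500. Binding signal is each 6-mer's read frequency for a factor divided by its frequency for the GST control.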
# ETV5 = ETV5 (Homo sapiens, UniProt P41161 1-510); settings: protein: recombinant; tags: N-terminal GST; dsDNA, one strand shown
# Procedure, shortened: as §1
# HSF1 = HSF1 (Homo sapiens, UniProt Q00613 1-529); settings: protein: recombinant; tags: N-terminal GST; chain copies: 3; dsDNA, one strand shown
# Procedure, shortened: as §1
# SPIC = target: T2, SPIC (Homo sapiens, UniProt Q8N5J4 1-248); settings: protein: recombinant; tags: N-terminal GST; dsDNA, one strand shown
# T2 sequence: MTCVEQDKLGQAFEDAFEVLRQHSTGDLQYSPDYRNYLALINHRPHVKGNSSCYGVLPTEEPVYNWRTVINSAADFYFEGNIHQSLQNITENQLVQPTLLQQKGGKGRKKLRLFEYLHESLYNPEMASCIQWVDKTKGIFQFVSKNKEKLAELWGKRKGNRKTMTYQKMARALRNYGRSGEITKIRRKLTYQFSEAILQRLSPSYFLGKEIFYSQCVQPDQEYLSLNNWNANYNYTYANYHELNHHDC
# Procedure, shortened: as §1
# ELF4 = ELF4 (Homo sapiens, UniProt Q99607 1-663); settings: protein: recombinant; tags: N-terminal GST; dsDNA, one strand shown
# Procedure, shortened: as §1
# ELK4 = target: T3, ELK4 (Homo sapiens, UniProt P28324-2 1-405); settings: protein: recombinant; tags: N-terminal GST; dsDNA, one strand shown
# T3 sequence: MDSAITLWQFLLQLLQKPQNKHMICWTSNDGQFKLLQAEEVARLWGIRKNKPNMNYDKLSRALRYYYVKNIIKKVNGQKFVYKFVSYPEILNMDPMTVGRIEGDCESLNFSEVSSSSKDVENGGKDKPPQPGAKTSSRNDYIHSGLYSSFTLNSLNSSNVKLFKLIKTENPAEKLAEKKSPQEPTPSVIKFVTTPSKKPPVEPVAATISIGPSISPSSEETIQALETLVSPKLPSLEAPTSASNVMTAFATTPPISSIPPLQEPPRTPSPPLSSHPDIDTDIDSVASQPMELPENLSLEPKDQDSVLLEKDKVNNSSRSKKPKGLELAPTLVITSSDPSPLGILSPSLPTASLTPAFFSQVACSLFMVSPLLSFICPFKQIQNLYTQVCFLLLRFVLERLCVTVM
# Procedure, shortened: as §1
# ETV2 = target: T4, ETV2 (Homo sapiens, UniProt O00321 1-342); settings: protein: recombinant; tags: N-terminal GST; dsDNA, one strand shown
# T4 sequence: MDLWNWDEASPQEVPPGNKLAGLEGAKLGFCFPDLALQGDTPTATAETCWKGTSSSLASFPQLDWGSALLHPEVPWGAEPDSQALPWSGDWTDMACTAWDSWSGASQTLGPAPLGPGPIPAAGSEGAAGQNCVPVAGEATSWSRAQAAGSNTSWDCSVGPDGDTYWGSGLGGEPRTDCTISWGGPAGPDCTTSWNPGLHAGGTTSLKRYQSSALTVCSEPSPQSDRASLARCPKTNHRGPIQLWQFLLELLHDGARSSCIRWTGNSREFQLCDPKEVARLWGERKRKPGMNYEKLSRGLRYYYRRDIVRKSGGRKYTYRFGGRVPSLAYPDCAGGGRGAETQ
# Procedure, shortened: as §1
# ELF3 = target: T5, ELF3 (Homo sapiens, UniProt P78545 1-371); settings: protein: recombinant; tags: N-terminal GST; dsDNA, one strand shown
# T5 sequence: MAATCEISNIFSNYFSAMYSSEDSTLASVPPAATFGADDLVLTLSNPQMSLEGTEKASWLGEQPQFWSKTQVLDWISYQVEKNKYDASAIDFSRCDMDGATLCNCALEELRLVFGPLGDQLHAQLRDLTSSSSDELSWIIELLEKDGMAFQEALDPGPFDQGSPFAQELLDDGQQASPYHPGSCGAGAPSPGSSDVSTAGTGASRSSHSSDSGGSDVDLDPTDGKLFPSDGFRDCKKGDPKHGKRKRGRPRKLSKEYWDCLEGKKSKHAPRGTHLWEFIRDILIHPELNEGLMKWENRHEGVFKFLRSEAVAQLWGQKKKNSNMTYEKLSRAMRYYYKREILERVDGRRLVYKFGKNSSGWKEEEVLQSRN
# Procedure, shortened: as §1
# CRX = CRX (Homo sapiens, UniProt O43186 1-299); settings: protein: recombinant; tags: N-terminal GST; dsDNA, one strand shown
# Procedure, shortened: as §1
# ETV1 = ETV1 (Homo sapiens, UniProt P50549 1-477); settings: protein: recombinant; tags: N-terminal GST; dsDNA, one strand shown
# Procedure, shortened: as §1
# ERF = target: T6, ERF (Homo sapiens, UniProt P50548 1-548); settings: protein: recombinant; tags: N-terminal GST; dsDNA, one strand shown
# T6 sequence: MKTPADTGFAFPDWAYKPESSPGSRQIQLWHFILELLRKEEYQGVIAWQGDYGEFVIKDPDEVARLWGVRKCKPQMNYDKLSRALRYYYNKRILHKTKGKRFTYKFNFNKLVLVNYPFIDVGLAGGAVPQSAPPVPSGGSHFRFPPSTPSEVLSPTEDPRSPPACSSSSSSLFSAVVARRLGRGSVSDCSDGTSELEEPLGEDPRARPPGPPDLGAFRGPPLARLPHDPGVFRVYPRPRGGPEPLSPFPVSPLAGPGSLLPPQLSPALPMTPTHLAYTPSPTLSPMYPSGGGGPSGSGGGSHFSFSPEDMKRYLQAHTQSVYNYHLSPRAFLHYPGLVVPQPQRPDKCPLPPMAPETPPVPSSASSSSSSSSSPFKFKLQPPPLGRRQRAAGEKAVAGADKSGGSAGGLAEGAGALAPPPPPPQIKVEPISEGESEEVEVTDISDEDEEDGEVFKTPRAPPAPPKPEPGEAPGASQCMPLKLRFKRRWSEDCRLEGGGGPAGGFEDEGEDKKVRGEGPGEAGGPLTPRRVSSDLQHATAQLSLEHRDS
# Procedure, shortened: as §1
# ETV3L = target: T7, ETV3L (Homo sapiens, UniProt Q6ZN32 1-361); settings: protein: recombinant; tags: N-terminal GST; dsDNA, one strand shown
# T7 sequence: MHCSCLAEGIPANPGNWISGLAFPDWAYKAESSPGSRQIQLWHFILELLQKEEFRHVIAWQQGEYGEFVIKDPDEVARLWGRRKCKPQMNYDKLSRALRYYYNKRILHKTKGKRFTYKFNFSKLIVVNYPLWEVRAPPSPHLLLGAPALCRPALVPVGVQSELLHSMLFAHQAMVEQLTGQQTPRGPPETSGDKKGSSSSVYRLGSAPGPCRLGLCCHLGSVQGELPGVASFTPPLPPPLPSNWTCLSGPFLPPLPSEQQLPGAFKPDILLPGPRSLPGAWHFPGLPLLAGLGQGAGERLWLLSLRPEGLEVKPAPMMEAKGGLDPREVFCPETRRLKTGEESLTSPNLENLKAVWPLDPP
# Procedure, shortened: as §1
# ETS2 = target: T8, ETS2 (Homo sapiens, UniProt P15036 1-469); settings: protein: recombinant; tags: N-terminal GST; dsDNA, one strand shown
# T8 sequence: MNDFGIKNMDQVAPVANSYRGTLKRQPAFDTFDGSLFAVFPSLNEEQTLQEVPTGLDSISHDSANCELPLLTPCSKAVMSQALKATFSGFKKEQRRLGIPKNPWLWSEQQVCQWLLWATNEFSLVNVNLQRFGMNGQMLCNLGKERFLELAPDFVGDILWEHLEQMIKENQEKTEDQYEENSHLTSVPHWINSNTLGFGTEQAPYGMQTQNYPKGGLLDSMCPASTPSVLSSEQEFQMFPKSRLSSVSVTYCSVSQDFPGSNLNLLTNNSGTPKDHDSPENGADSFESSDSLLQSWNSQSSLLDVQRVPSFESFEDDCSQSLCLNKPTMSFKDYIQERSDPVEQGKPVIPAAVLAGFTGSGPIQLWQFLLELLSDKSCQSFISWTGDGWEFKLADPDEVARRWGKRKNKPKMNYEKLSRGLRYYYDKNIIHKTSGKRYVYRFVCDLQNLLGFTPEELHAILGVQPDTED
# Procedure, shortened: as §1
# SPDEF = target: T9, SPDEF (Homo sapiens, UniProt O95238 1-335); settings: protein: recombinant; tags: N-terminal GST; dsDNA, one strand shown
# T9 sequence: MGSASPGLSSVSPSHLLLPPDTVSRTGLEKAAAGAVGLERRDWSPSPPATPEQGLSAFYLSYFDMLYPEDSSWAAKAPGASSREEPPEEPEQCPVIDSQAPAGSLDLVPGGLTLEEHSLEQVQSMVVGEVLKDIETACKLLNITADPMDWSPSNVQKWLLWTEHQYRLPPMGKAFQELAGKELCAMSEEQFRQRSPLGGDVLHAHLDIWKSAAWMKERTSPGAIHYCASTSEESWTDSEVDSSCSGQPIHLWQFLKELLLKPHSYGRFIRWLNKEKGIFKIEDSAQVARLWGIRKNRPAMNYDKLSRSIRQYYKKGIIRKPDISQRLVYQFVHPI
# Procedure, shortened: as §1
# ETV7 = target: T10, ETV7 (Homo sapiens, UniProt Q9Y603 1-341); settings: protein: recombinant; tags: N-terminal GST; dsDNA, one strand shown
# T10 sequence: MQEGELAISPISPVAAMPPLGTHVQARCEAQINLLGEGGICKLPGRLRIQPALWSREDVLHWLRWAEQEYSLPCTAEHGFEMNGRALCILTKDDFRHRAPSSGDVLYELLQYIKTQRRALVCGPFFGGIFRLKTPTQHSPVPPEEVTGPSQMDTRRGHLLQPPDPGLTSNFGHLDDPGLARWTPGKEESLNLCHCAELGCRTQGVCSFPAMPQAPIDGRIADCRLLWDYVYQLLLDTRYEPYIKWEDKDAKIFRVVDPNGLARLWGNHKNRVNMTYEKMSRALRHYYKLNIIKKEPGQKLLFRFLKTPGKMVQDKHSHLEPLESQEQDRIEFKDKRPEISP
# Procedure, shortened: as §1
# ELF5 = target: T11, ELF5 (Homo sapiens, UniProt Q9UKW6-2 1-255); settings: protein: recombinant; tags: N-terminal GST; dsDNA, one strand shown
# T11 sequence: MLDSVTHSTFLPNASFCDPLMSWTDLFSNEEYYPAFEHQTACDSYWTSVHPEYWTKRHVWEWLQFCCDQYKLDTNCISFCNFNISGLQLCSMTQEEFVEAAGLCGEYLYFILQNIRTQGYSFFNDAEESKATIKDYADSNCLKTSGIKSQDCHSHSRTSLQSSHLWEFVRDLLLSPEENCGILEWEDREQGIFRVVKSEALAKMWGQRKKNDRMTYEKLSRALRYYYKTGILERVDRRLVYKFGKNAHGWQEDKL
# Procedure, shortened: as §1
# ETV3 = target: T12, ETV3 (Homo sapiens, UniProt P41162-2 1-143); settings: protein: recombinant; tags: N-terminal GST; dsDNA, one strand shown
# T12 sequence: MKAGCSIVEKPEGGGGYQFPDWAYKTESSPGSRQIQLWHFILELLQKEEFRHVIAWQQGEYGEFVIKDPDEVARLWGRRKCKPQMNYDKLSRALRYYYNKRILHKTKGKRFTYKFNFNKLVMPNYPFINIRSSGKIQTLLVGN
# Procedure, shortened: as §1
# ETV6 = ETV6 (Homo sapiens, UniProt P41212 1-452); settings: protein: recombinant; tags: N-terminal GST; dsDNA, one strand shown
# Procedure, shortened: as §1
# Sequence of ETV5 (P41161 whole entry): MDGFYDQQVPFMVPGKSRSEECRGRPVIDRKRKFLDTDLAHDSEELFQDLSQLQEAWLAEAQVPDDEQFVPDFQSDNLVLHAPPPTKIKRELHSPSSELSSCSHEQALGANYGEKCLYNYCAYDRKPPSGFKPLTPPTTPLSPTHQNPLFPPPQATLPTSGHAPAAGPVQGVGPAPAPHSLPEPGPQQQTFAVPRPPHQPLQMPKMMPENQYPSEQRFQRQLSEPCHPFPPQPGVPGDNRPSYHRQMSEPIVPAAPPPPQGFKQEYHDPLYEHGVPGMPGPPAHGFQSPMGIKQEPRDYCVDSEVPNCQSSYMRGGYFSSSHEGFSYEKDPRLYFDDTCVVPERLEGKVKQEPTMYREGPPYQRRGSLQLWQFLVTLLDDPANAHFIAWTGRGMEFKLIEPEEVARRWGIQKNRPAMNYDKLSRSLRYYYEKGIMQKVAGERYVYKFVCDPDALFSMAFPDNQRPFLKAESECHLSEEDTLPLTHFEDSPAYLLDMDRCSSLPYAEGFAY
# Sequence of ELF4 (Q99607 whole entry): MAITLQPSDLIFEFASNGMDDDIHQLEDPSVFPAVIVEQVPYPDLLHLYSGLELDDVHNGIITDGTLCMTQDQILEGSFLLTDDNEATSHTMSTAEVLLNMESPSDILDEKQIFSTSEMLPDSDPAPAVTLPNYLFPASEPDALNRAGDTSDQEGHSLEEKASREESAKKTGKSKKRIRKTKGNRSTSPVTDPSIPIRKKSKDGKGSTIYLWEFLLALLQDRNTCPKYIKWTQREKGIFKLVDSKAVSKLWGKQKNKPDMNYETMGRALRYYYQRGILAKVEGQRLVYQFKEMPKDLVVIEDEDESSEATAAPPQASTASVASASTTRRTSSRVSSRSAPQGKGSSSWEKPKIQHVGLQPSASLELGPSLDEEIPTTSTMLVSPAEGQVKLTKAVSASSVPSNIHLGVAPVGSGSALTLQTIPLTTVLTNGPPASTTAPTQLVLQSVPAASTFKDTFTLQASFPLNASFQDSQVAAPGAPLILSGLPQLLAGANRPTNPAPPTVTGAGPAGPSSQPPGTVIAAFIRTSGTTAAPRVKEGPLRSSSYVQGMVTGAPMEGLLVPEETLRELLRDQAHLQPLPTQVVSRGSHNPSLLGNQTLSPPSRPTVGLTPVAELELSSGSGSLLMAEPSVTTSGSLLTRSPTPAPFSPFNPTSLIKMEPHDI
# Sequence of ETV6 (P41212 whole entry): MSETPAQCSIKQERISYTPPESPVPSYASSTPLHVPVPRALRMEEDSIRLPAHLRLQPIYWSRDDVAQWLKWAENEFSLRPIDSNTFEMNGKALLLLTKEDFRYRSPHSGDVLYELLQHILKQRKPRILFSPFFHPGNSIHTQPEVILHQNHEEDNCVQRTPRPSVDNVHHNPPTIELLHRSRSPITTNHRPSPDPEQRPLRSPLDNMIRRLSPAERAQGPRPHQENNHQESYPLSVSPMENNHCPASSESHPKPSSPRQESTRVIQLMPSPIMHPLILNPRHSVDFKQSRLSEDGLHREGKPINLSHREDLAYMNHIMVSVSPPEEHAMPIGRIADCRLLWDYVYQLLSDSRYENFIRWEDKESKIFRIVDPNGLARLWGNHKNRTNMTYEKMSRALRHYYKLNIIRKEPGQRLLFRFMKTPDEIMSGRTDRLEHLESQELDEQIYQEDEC
# Sequence of ETV1 (P50549 whole entry): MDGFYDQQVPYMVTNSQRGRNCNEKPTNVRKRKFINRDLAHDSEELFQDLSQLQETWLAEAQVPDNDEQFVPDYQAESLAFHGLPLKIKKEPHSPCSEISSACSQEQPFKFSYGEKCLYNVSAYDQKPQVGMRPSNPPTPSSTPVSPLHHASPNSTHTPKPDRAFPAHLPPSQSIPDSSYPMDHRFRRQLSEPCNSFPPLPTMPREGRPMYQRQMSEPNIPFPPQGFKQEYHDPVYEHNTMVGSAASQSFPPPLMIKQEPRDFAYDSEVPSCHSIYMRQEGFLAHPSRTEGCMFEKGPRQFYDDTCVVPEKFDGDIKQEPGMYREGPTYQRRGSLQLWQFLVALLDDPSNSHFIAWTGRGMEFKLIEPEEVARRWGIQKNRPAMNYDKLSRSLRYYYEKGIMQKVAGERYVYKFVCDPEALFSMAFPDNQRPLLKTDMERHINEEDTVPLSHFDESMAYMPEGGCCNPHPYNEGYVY
# Sequence of HSF1 (Q00613 whole entry): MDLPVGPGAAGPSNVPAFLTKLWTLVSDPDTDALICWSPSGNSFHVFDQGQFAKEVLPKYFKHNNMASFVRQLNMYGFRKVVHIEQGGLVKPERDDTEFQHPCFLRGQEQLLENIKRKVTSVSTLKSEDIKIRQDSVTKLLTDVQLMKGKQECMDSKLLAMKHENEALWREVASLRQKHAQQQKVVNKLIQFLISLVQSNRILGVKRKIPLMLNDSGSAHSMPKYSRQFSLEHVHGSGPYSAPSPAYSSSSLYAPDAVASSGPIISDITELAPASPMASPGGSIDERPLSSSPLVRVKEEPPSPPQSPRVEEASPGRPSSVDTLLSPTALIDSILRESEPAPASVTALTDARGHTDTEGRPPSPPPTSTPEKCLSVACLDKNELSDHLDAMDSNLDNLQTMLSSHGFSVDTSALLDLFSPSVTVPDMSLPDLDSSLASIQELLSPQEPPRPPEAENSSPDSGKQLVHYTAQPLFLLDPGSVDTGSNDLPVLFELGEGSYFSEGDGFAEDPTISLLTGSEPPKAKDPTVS
# Sequence of CRX (O43186 whole entry): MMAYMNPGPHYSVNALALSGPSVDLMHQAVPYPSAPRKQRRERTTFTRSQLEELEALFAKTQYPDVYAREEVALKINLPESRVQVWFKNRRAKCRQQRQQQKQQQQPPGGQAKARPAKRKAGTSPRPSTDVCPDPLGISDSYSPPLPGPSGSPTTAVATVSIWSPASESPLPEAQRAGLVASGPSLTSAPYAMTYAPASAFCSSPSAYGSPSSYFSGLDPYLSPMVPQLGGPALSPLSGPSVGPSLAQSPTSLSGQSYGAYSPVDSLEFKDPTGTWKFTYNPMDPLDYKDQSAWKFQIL
sequence,measurement,setting,value
CGAACC,binding signal,FEV,"1.24 fold enrichment (6-mer frequency, TF over GST control)"
same,binding signal,ETV5,"1.21 fold enrichment (6-mer frequency, TF over GST control)"
same,binding signal,HSF1,"1.47 fold enrichment (6-mer frequency, TF over GST control)"
same,binding signal,SPIC,"1.23 fold enrichment (6-mer frequency, TF over GST control)"
same,binding signal,ELF4,"1.26 fold enrichment (6-mer frequency, TF over GST control)"
same,binding signal,ELK4,"1.26 fold enrichment (6-mer frequency, TF over GST control)"
same,binding signal,ETV2,"1.2 fold enrichment (6-mer frequency, TF over GST control)"
same,binding signal,ELF3,"1.24 fold enrichment (6-mer frequency, TF over GST control)"
same,binding signal,CRX,"1.02 fold enrichment (6-mer frequency, TF over GST control)"
same,binding signal,ETV1,"1.13 fold enrichment (6-mer frequency, TF over GST control)"
same,binding signal,ERF,"1.12 fold enrichment (6-mer frequency, TF over GST control)"
same,binding signal,ETV3L,"1.15 fold enrichment (6-mer frequency, TF over GST control)"
same,binding signal,ETS2,"1.14 fold enrichment (6-mer frequency, TF over GST control)"
same,binding signal,SPDEF,"1.23 fold enrichment (6-mer frequency, TF over GST control)"
same,binding signal,ETV7,"1.11 fold enrichment (6-mer frequency, TF over GST control)"
same,binding signal,ELF5,"1.09 fold enrichment (6-mer frequency, TF over GST control)"
same,binding signal,ETV3,"1.07 fold enrichment (6-mer frequency, TF over GST control)"
same,binding signal,ETV6,"1.1 fold enrichment (6-mer frequency, TF over GST control)"
